Source: the supplement of paper PMC13380429

Test system: Vero E6 infected with SARS-CoV-2
Experiment: inhibition of SARS-CoV-2 cytopathic effect; higher = more antiviral protection, active = above 15
Conditions: 48 h

Measured: inhibition of SARS-CoV-2 cytopathic effect

Cc1ccc([N+](=O)[O-])cc1O [2-methyl-5-nitrophenol]
inactive: 1 nM -2.8% | 8.33 nM -2.93% | 100 nM -4.49% | 833.33 nM -3.09% | 10000 nM -2.25%

COC(=O)[C@@]12OC[C@]34[C@H]([C@@H](O)[C@@H]1O)[C@@]1(C)CC(=O)C(O)=C(C)[C@@H]1C[C@H]3OC(=O)[C@H](OC(=O)/C=C(\C)C(C)C)[C@@H]24 [bruceantin]
active: 100 nM 26.8%
inactive: 1 nM 1.48% | 8.33 nM 1.92% | 833.33 nM 4.61% | 10000 nM -16.1%

N=C(N)c1ccc(/C=C/c2ccc(C(=N)N)cc2O)cc1 [hydroxystilbamidine]
inactive: 1 nM -3.2% | 8.33 nM -1.76% | 100 nM -5.12% | 833.33 nM -3.2% | 10000 nM -1.16%

C=CCN1CCCC1CNC(=O)c1cc2nn[nH]c2cc1OC (stereo not given) [alizapride]
inactive: 1 nM 0.31% | 8.33 nM 1.78% | 100 nM -1.64% | 833.33 nM -1.24% | 10000 nM -0.58%

CCCCc1cc2ccccc2c(OCCN(C)C)n1 [dimethisoquin]
inactive: 1 nM 0.87% | 8.33 nM 1.84% | 100 nM -0.28% | 833.33 nM 0.5% | 10000 nM -2.53%

CN(Cc1ccccc1)C(=O)[C@H](Cc1ccc2ccccc2c1)NC(=O)[C@@H]1C[C@@H](O)CN1C(=O)c1cn(C)c2ccccc12
inactive: 1 nM 1.18% | 8.33 nM 4.31% | 100 nM 3.48% | 833.33 nM 1.69% | 10000 nM 1.87%

O=C(NCCN1CCC2(CC1)C(=O)NCN2c1cccc(F)c1)c1ccc2ccccc2c1
active: 10000 nM 83.1%
inactive: 1 nM 0.75% | 8.33 nM 3.53% | 100 nM 1.66% | 833.33 nM 1.45%

CC1(C)CC(O)CC(C)(C)N1[O] [tempol]
inactive: 1 nM 9.35% | 8.33 nM 1.45% | 100 nM -0.66% | 833.33 nM 1.43% | 10000 nM 1.53%

CN(C)c1cc(CNCC(C)(C)C)c(O)c2c1C[C@H]1C[C@H]3[C@H](N(C)C)C(O)=C(C(N)=O)C(=O)[C@@]3(O)C(O)=C1C2=O [omadacycline]
inactive: 1 nM -0.66% | 8.33 nM 0.51% | 100 nM 1.58% | 833.33 nM -0.64% | 10000 nM -1.14%

CC(C)(N)CC12CC3CC(CC(C3)C1)C2 [somantadine]
inactive: 1 nM -2.05% | 8.33 nM -1.35% | 100 nM -0.66% | 833.33 nM -1.44% | 10000 nM -6.1%

CC(C)c1onc(-c2c(Cl)cccc2Cl)c1COc1ccc(/C=C/c2cccc(C(=O)O)c2)c(Cl)c1
inactive: 1 nM 0.86% | 8.33 nM 0.15% | 100 nM -0.17% | 833.33 nM 0.5% | 10000 nM 0.01%

OC[C@H]1O[C@@H](O[C@@H]2[C@@H](CO)OC(O)(CO)[C@H]2O)[C@H](O)[C@@H](O)[C@H]1O (mixture of isomers) [lactulose]
inactive: 1 nM 1.11% | 8.33 nM 0.23% | 100 nM -0.45% | 833.33 nM -1.79% | 10000 nM 1.61%

Oc1cc(CNC(=S)/C=C/c2cc(O)c(O)c(Br)c2)cc(O)c1O
inactive: 1 nM 0.9% | 8.33 nM 0.99% | 100 nM 2.87% | 833.33 nM 5.44%
active: 10000 nM 19.8%

COc1cc(C(=S)N2CCOCC2)cc(OC)c1OC [sulmetozine]
inactive: 1 nM -6.81% | 8.33 nM -0.82% | 100 nM 1.75% | 833.33 nM -0.02% | 10000 nM 2.55%

O=C(O)COc1ccc(/C=C2\SC(=O)NC2=O)cc1
inactive: 1 nM 0.12% | 8.33 nM 0.67% | 100 nM 5.3% | 833.33 nM 4.16% | 10000 nM -0.64%

CN(C)CC[C@@]1(c2ccc(Cl)cc2)Cc2ccccc2C(=O)O1 (racemic)
inactive: 1 nM -1.76% | 8.33 nM -2.36% | 100 nM -1.71% | 833.33 nM -2.86% | 10000 nM -3.54%

CNC(=O)c1nn(C)c2c1C(C)(C)Cc1cnc(Nc3ccc(N4CCN(C)CC4)cc3)nc1-2
inactive: 1 nM 0.32% | 8.33 nM 0.79% | 100 nM 1.17% | 833.33 nM -4.6% | 10000 nM -10.3%

c1ccc2c(c1)OC[C@H](CNCCCOc1ccc3c(c1)OCO3)O2 [osemozotan]
inactive: 1 nM 2.23% | 8.33 nM 1.12% | 100 nM 3.35% | 833.33 nM 1.42% | 10000 nM 0.79%

Cc1cc(C)c(Nc2ccnc(Nc3ccc(C#N)cc3)n2)c(C)c1 [dapivirine]
inactive: 1 nM -0.02% | 8.33 nM -0.53% | 100 nM 0.06% | 833.33 nM 2.16% | 10000 nM -8.23%

CC(C)NCC(O)c1ccccc1Cl (stereo not given) [clorprenaline]
inactive: 1 nM 2.05% | 8.33 nM 1% | 100 nM 0.74% | 833.33 nM 1.39% | 10000 nM -1.17%

CCC(=O)N1CCN(c2ccc(-n3c(=O)ccc4cnc5ccc(-c6cnc7ccccc7c6)cc5c43)cc2C(F)(F)F)CC1 [torin-1]
inactive: 1 nM 1.59% | 8.33 nM -1.08% | 100 nM 0.88% | 833.33 nM -0.28% | 10000 nM -0.2%

O=C(NO)c1ccc(O)c(O)c1 [didox]
inactive: 1 nM 1.58% | 8.33 nM 0.68% | 100 nM 1.83% | 833.33 nM -2.16% | 10000 nM -2.13%

Cc1ccc(NC(=O)c2cccc(N(C)C)c2)cc1NC(=O)c1ccc(O)cc1
inactive: 1 nM -3.41% | 8.33 nM -1.26% | 100 nM 6.65% | 833.33 nM 1.14% | 10000 nM 6.69%

C[C@@H]1CN(c2c(F)c(F)c3c(=O)c(C(=O)O)cn(C4CC4)c3c2F)C[C@H](C)N1 [orbifloxacin]
inactive: 1 nM -6.82% | 8.33 nM -2.82% | 100 nM -5.64% | 833.33 nM -4.29% | 10000 nM -4.52%

NC(=O)c1ncn([C@@H]2O[C@H](CO)[C@@H](O)[C@H]2O)c1N [acadesine]
inactive: 1 nM 0.23% | 8.33 nM 2.34% | 100 nM 1.8% | 833.33 nM 0.21% | 10000 nM -1.3%

O=C1c2cccc(O)c2C(=O)c2c(O)cccc21 [dantron]
inactive: 1 nM -2.75% | 8.33 nM -3.39% | 100 nM -1.6% | 833.33 nM -0.79% | 10000 nM 0.11%

CCCn1c(=O)c2nc(-c3ccccc3)[nH]c2n(CCC)c1=O [1,3-dipropyl-8-phenylxanthine]
inactive: 1 nM -3.41% | 8.33 nM -2.62% | 100 nM -2.96% | 833.33 nM -3.56% | 10000 nM -1.61%

Cc1ccccc1-c1cc(N2CCN(C)CC2)ncc1N(C)C(=O)C(C)(C)c1cc(C(F)(F)F)cc(C(F)(F)F)c1 [netupitant]
inactive: 1 nM 0.76% | 8.33 nM 0.01% | 100 nM -1.38% | 833.33 nM -1.26% | 10000 nM 8.28%

O=C(O)c1ccc(OCCn2ccnc2)cc1 [dazoxiben]
inactive: 1 nM 1.06% | 8.33 nM 2.92% | 100 nM 3.5% | 833.33 nM -0.21% | 10000 nM -0.65%

C[N+](C)(C)CCOP(=O)(O)OC[C@H](O)CO [choline-alfoscerate]
inactive: 1 nM -1.69% | 8.33 nM -1.94% | 100 nM -3.48% | 833.33 nM -1.31% | 10000 nM -2.46%

Cc1cccc(-c2n[nH]cc2-c2ccc(F)c(-c3cnn(CCO)c3)c2)n1
inactive: 1 nM 3.99% | 8.33 nM 1.16% | 100 nM -2.29% | 833.33 nM -0.9% | 10000 nM -3.66%

CS(=O)(=O)c1ccc(-c2cnc(N)c(C(=O)Nc3ccccc3)n2)cc1
inactive: 1 nM 1.3% | 8.33 nM -2.14% | 100 nM 1.58% | 833.33 nM 0.67% | 10000 nM 2.65%

Nc1nc(=O)n([C@H]2C[C@H](O)[C@@H](CO)O2)cc1F [fdcyd]
inactive: 1 nM 0.4% | 8.33 nM 0.55% | 100 nM -0.04% | 833.33 nM 8.53% | 10000 nM -2.15%

CCCCCCCCC(=O)N[C@H](CN1CCCC1)[C@H](O)c1ccc2c(c1)OCCO2
inactive: 1 nM 3.01% | 8.33 nM 0.25% | 100 nM 2.54% | 833.33 nM 1.06% | 10000 nM 9.9%

N#CCC(=O)NN [cyacetacide]
inactive: 1 nM -3.1% | 8.33 nM 1.89% | 100 nM 6.23% | 833.33 nM 6.6% | 10000 nM 7.12%

Nc1ncn([C@H]2C[C@H](O)[C@@H](CO)O2)c(=O)n1 [decitabine]
inactive: 1 nM 3.33% | 8.33 nM 3.36% | 100 nM 4.5% | 833.33 nM -1.04% | 10000 nM -3.03%

COC(=O)C1=C(C)N(C)C(C)=C(C(=O)OC)C1c1ccc(C(F)(F)F)cc1
inactive: 1 nM 1.98% | 8.33 nM -2.17% | 100 nM 0.85% | 833.33 nM 2.1% | 10000 nM 8.02%

COc1cc(/C=C(\C#N)C(N)=O)cc(CSc2nc3ccccc3s2)c1O [tyrphostin-AG-825]
inactive: 1 nM 2.84% | 8.33 nM 1.12% | 100 nM 0.69% | 833.33 nM -0.02% | 10000 nM 0.99%

O=C(O)Cc1cccnc1C(=O)O [homoquinolinic-acid]
inactive: 1 nM 3.71% | 8.33 nM -1.17% | 100 nM -11.5% | 833.33 nM 1.81% | 10000 nM 1.14%

O=C(C[S+]([O-])C(c1ccccc1)c1ccccc1)NO (stereo not given) [adrafinil]
inactive: 1 nM -1.03% | 8.33 nM -1.5% | 100 nM -3.32% | 833.33 nM 1.58% | 10000 nM -1.53%
